High-throughput results from PubChem BioAssay.
Sampled rows, rich in hits. Any-hit rate of the full collection: about 13%.
USP30 block: inhibitors of human USP30 deubiquitinase | Q70CQ3 | inhibition, % at 25 µM | actives 5.3% (n = 47,000) | purified USP30, Ub-rhodamine cleavage fluorescence
OTUD3 block: human OTUD3 deubiquitinase inhibition; inhibition, % at 25 µM; actives 0.7% (n = 47,000); purified OTUD3, Ub-rhodamine fluorescence, 2 h
USP8 inh: blocks human USP8 ubiquitin-rhodamine cleavage; P40818; purified USP8, Ub-rhodamine cleavage fluorescence, 30 min; inhibition, % at 20 µM; actives 4.2% (n = 47,000); AID 1645853
USP17 inh: human USP17-like deubiquitinase inhibition; A8MUK1; purified USP17, Ub-rhodamine cleavage fluorescence, 3 h; inhibition, % at 50 µM; actives 6.5% (n = 47,000); AID 1645855
Target sequence (A8MUK1 whole entry, looked up): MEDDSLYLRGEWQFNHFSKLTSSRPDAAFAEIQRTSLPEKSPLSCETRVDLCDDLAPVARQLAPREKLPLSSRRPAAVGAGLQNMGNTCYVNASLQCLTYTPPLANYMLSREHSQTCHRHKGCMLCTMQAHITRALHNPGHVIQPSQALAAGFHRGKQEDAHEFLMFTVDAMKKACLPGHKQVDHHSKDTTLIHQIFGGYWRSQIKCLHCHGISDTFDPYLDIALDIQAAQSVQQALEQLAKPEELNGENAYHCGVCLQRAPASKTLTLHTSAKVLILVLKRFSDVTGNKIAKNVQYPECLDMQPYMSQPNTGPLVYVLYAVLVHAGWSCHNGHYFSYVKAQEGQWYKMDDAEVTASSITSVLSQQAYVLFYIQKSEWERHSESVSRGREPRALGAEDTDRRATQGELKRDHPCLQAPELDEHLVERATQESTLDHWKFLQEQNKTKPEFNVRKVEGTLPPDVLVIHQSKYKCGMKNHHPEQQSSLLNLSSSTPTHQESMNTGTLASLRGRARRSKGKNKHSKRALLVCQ
USP28 inh: inhibitors of human USP28 deubiquitinase. Q96RU2. actives 3% (n = 47,000). inhibition, % at 25 µM. purified USP28, Ub-rhodamine cleavage fluorescence, 30 min
Numbers without * were called inactive; i = inactive; . = not tested or not shown. Rule as the data show it: active = inhibition above about 30%; inactive = the rest.

SMILES | USP30 block | OTUD3 block | USP8 inh | USP17 inh | USP28 inh
CCC(=O)OCc1cnc(C)c2oc(=O)c(-c3nc(-c4ccccc4)no3)cc12 | i | -195 | -80 | -102 | -276
CCOc1ccc(CCNC(=O)c2cc(Nc3ccccc3C)nc3ccccc23)cc1OCC | 56* | 13 | 7 | 58* | 41*
COc1ccccc1-c1nc(-c2cccc(-c3ccnn3C)c2)no1 | 12 | 13 | 22 | 11 | 8
Cc1ccc(-c2cc3c(=O)n(Cc4noc(CN5CCC(C)CC5)n4)ccn3n2)cc1 | 38* | -9 | 22 | 3 | 12
Cc1ccc2c(=O)c(C(=O)N3CCCC3)cn(CC(=O)Nc3ccc(C)c(F)c3)c2n1 | -34 | -10 | 0 | -14 | -7
CC(C)NC(=O)N1CC(=O)N2CC[C@@H](CC(=O)N3CCOCC3)[C@@H](CCCOc3ccccc3C1)C2 | 100* | 6 | 5 | 75* | 72*
O=C(CNC(=O)c1ccc(F)c(F)c1)Nc1nc2ccccc2[nH]1 | 11 | 7 | 7 | 22 | 2
COc1ccc(CC(=O)N2CCN(c3ccc(Nc4ccccn4)nn3)CC2)cc1 | 0 | -6 | -185 | . | 37*
O=C(O)CCC(=O)N1c2ccccc2CC1c1ccc(Cl)cc1 (configuration not stated) | -2 | -5 | 12 | 14 | 2
Cc1cc(F)ccc1NC(=O)Cn1c(=O)c2cccnc2n(-c2ccccc2)c1=O | -191 | -49 | 2 | -32 | -57
Cc1nc(N2CCC(C)CC2)ncc1-c1cc(=O)[nH]c(Nc2nc3ccccc3o2)n1 | 41* | 12 | 12 | 34* | 14
O=C(CCc1ccc(S(=O)(=O)N2CCOCC2)cc1)NC(c1ccccc1)c1ccccc1 | 30 | 6 | -36 | 6 | 11
O=C(CC1Nc2ccccc2OC1=O)Nc1ccc(Cl)cc1 (configuration not stated) | -180 | -23 | -48 | 1 | -95
CCOC(=O)c1ccc(NC(=O)c2ccc(S(=O)(=O)N3CCc4ccccc4C3)cc2)cc1 | 50* | 9 | 10 | 33* | 9
Fc1ccc(Cc2nc(-c3ccc4nncn4c3)no2)cc1 | -1 | -1 | 1 | 1 | 58*
O=C(COc1ccccc1)Nc1cnc(-c2cccnc2)nc1 | 14 | 8 | 1 | 0 | 7
CC(OC(=O)c1ccc(Cl)cc1)C(=O)NCC1CCCCC1 (configuration not stated) | 31* | 10 | 14 | 26 | 15
Cn1nc(-c2nc(Cc3ccccc3)no2)c2c1CCN(C(=O)COc1ccccc1)C2 | 0 | 7 | 11 | 3 | 4
c1cc2c(cc1-c1cc(C3CCCCCN3)no1)OCO2 (configuration not stated) | . | 2 | -1 | 13 | .
O=c1c(S(=O)(=O)c2cc(F)cc(F)c2)c[nH]c2cc(Cl)ccc12 | 29 | 4 | 80* | 52* | 1
COc1ccc(NC(=O)CSc2nc3ccccc3c3nc(C)nn23)cc1OC | 32* | 20 | 41* | 37* | 19
O=C(Nc1nc2ccccc2s1)c1ccc2c(c1)C(=O)N(Cc1cccnc1)C2=O | 24 | 1 | 5 | 58* | -3
O=C(Cn1cnc2ccccc2c1=O)NC(c1ccccc1)c1ccccc1 | 33* | 5 | 21 | 18 | 14
N#Cc1ccccc1NC(=O)COC(=O)C(Cc1c[nH]c2ccccc12)NC(=O)c1ccc(Cl)cc1 (configuration not stated) | -2 | 4 | 16 | 14 | 5
O=[N+]([O-])c1c(Cl)cccc1-c1c[nH]cc1Cl | 3 | 5 | -11 | 8 | 48*
SMILES | USP30 block | OTUD3 block | USP8 inh | USP17 inh | USP28 inh
COc1cccc(NC(=O)c2cc(-c3ccccn3)nc3ccccc23)c1 | -128 | -33 | -1 | -23 | -30
CCN1CCC2(CN(CCOC)CC23CCN(C(=O)Cc2ccccc2)CC3)C1=O (configuration not stated) | -3 | -9 | -74 | -8 | -16
O=[N+]([O-])c1ccc(-c2nc(NCCCN3CCOCC3)c3ccccc3n2)cc1 | -5 | 5 | -78 | 0 | 10
COc1ccc(NC(=O)CC2C(=O)N(c3ccc(Cl)cc3)C(=O)N2Cc2cccnc2)cc1 (configuration not stated) | -11 | -8 | -10 | -9 | -3
O=C(Nc1cccnc1)C1c2ccccc2C(=O)N(Cc2ccccc2)C12CCCC2 (configuration not stated) | -8 | -20 | -2 | -26 | -13
CCN(CC)C(=O)c1sc(NC(=O)/C=C/c2c(F)cccc2Cl)c(C#N)c1C | -29 | 23 | -4 | 62* | 17
O=C(COc1ccccc1-c1nnc(-c2ccccc2)o1)Nc1ccccc1F | 26 | 1 | 9 | 46* | 0
Cc1nc2ccccc2n1CCNC(=O)c1ccc(C#N)cc1 | -5 | -3 | -13 | 4 | -8
CCOc1cccc(CNc2nc3ccncc3n(Cc3ccccc3)c2=O)c1 | 36* | -12 | 18 | 28 | -15
COc1ccc(Cl)cc1C(=O)Nc1nnc2n1CCCS2 | -2 | 2 | -3 | -2 | 3
CCNC(=O)c1nc(C(=O)NC2CCCCC2)cs1 | 7 | 3 | 5 | 8 | 2
O=C(C(c1ccccc1)c1ccccc1)N1CCC(c2nc3c(nnn3Cc3c(F)cccc3Cl)c(=O)[nH]2)CC1 | 44* | 16 | 12 | 51* | 38*
Cc1ccc(-c2onc3ccc(C(=O)N4CCCCCC4)cc23)cc1 | 23 | -11 | -9 | 12 | -11
CCc1ccccc1N(CC)C(=O)c1cccc2c1SCCC2=O | 33* | 16 | 20 | 18 | 20
CC(=O)c1ccccc1NC(=O)Cc1ccc(-c2ccccc2)cc1 | -274 | -65 | -12 | -12 | -12
COc1cc(OC)c(C(=O)Nc2cc(S(=O)(=O)N3CCCCC3)ccc2C)cc1OC | -40 | 0 | 10 | 19 | -10
CCN(CC)c1ccc2c(c1)OC(=O)NC2(c1ccc(OC)cc1)C(F)(F)F (configuration not stated) | -11 | -10 | 0 | -3 | -3
COc1ccc(/C(C#N)=C\c2ccc3c(c2)OCO3)cc1 | 35* | 21 | 30* | 29 | 33*
Cc1ccc2[nH]c(=O)c(CN(CC3CCCO3)S(=O)(=O)c3ccccc3Cl)cc2c1 (configuration not stated) | -21 | -16 | -5 | -5 | -3
Cc1cccc(C)c1OCC(=O)NCC(c1ccco1)N1CCCC1 (configuration not stated) | 12 | 16 | 17 | -1 | 9
O=S(=O)(c1ccc(F)cc1)N1CCCn2c(nc3ccccc32)C1 | 18 | 1 | 0 | 1 | 4
O=[N+]([O-])c1ccc2nc3c(c(-c4ccccc4)c2c1)CNCC3 | -14 | -11 | 82* | 48* | -5
CC(=O)Nc1cccc(NS(=O)(=O)c2cccc(Cl)c2)c1 | 0 | 6 | 1 | 5 | 7
O=C(CSc1nnc(-c2ccncc2)n1Cc1ccccc1)c1ccc2[nH]c(O)cc2c1 | -48 | -5 | 65* | 58* | 27
COc1cccc(-n2cnc3cc(C(=O)NCc4ccncc4)ccc3c2=O)c1 | 31* | 15 | 58* | 25 | 8
